These results are taken from PubChem BioAssay (NCI).

Test in all cases: NCI-60 one-dose screen, 48 h (100 = growth as untreated, 0 = no growth, -100 = all killed)
What all share (settings): 10 µM unless noted

Assay [1] has as its system RPMI-8226 leukemia.
Assay [2] relates to OVCAR-5 ovarian.
Assay [3] concerns OVCAR-4 ovarian.
Assay [4] deals with SK-OV-3 ovarian.
The test system of assay [5] is IGROV1 ovarian.
The test system of assay [6] is OVCAR-3 ovarian.
Assay [7] deals with HS 578T breast.
Assay [8] concerns NCI/ADR-RES ovarian.
The test system of assay [9] is T-47D breast.
The subject of assay [10] is BT-549 breast.
The test system of assay [11] is MDA-MB-435 melanoma.
Assay [12] relates to SW-620 colon.
Assay [13] has as its system MCF7 breast.
The subject of assay [14] is HCT-116 colon.
The test system of assay [15] is HCC-2998 colon.
Assay [16] concerns KM12 colon.
The test system of assay [17] is OVCAR-8 ovarian.

About 83,000 compounds went through this panel and 20% of them were active in at least one assay; those are over-represented in the sample as a whole.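 Method: cells in 96-well plates; compound added at one concentration; 48 h incubation; percent growth measured; values under 10 scored active.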 Unmarked numbers belong to inactive results. Calls of active or inactive are those of the source.

In the case of `COc1ccc(-c2cc(-c3cc4ccccc4oc3=O)n(-c3ccccc3)n2)cc1`, the growth was 86.4% in [1]; 91.1% in assay [2]; 13.2% in assay [3]; 76.7% in assay [4]; 14% in assay [5]; 68.2% in [6]. Besides, the growth in assay [7] is 66.4%; in assay [8], 69.5%; in assay [9], 73.1%; in assay [10] it was 75.1%; in [11], 100%; in assay [12] it was 66.6%. In addition, the growth is 76% in assay [13], 2.14% (active) in [14], 103% in assay [15] and 69.3% in assay [16].

Consider `O=C(Nc1ccccc1)c1cc2ccccc2s1`, for which the growth in assay [17] was 96.9%; in assay [2] it was 81.7%; in [4], 99.4%; in assay [5] it was 87.3%; in assay [6], 105%; in assay [7], 98.5%. The growth in assay [8] is 94.4%; in [9] it was 38.1%; in assay [10], 95.9%; in [11] it was 109%; in assay [12], 101%; in [13], 46.8%. Moreover, the growth in [14] is 75.8%; in assay [15], 48.9%; in assay [16], 29.8%.

As for `O=C(NCCN1CCCC1)n1cc(-c2ccncc2)c(-c2cc(O)cc(Cl)c2)n1`, the growth in [17] was 77.8%; in assay [2] it was 113%; in assay [3] it was 118%; in assay [4], 86.1%; in assay [5], 109%; in assay [6] it was 116%. The growth was 99.6% in assay [7]; 101% in assay [8]; 98% in assay [9]; 111% in assay [10]; 57.3% in assay [11]; 115% in assay [12]. Further, the growth is 96.2% in [13], 75.3% in assay [14], 122% in assay [15] and 108% in assay [16].

Regarding `Clc1cc2nc(-c3ccccc3)c(-c3ccccc3)nc2cc1Cl`, the growth in assay [17] was 112%; in assay [2], 98.6%; in [3], 86.9%; in [4], 89.3%; in assay [5], 65.6%; in assay [6] it was 92.1%. Moreover, the growth in [7] is 93.7%; in assay [8] it was 98.5%; in [9], 76.6%; in assay [10], 118%; in assay [11], 108%; in assay [12], 89.7%. Also, the growth in assay [13] is 78.1%; in assay [14], 84.8%; in assay [15], 94.1%; in [16], 92%.

In the case of `COc1cc(NC(=O)CSc2nc3ccc(Cl)cc3c(=O)n2-c2ccccc2)cc(OC)c1OC`, the growth in assay [17] is 93.2%; in assay [2], 96.3%; in assay [3], 85.7%; in [4], 101%; in assay [5], 91.5%; in [6], 97%. The growth in assay [7] was 81.5%; in assay [8], 90.8%; in assay [9], 85.4%; in [10], 78.9%; in [11] it was 101%; in assay [12], 101%. The growth was 99.1% in assay [13], 92.5% in [14], 106% in assay [15] and 100% in [16].

As to `C=C(COC(C)=O)[C@H]1CC/C(C)=C/CC/C(C)=C/CC[C@@]2(C)O[C@H]2C1`, the growth in assay [1] is 180%; in assay [17] it was 103%; in [2] it was 99.2%; in assay [4] it was 125%; in [5], 103%; in assay [6], 121%. The growth in assay [7] was 108%; in [8], 102%; in [9] it was 109%; in [10], 105%; in [11], 113%; in [12] it was 112%. Moreover, the growth is 91.1% in assay [13], 98.2% in assay [14], 112% in [15] and 98.6% in assay [16].

As for `COc1ccc(-n2nc(C(=O)Nc3ccc(F)cc3)nc2-c2cc(OC)c(OC)c(OC)c2)cc1`, the growth is 96.8% in assay [1]; 97.8% in assay [2]; 90.5% in [3]; 94.8% in [4]; 98.1% in assay [5]; 92.4% in [6]. The growth in assay [7] is 89.3%; in assay [8], 85%; in assay [9], 75.3%; in assay [10] it was 73%; in assay [12], 96.6%; in [13], 91.8%. Besides, the growth was 80.9% in [14] and 96% in assay [16].

With `Cc1cc(Nc2c3ccccc3nc3ccccc23)ccc1NS(C)(=O)=O`, the growth in assay [1] was 31.2%; in assay [2], 27.5%; in [3], 48.1%; in [4], 43.5%; in assay [5], 25.5%; in [6], 46.6%. Moreover, the growth in assay [8] was 57.7%; in [9], 45%; in [10] it was 78.7%; in assay [11] it was 36.8%; in assay [12], 21.8%; in assay [14], 13.7%. The growth in [15] is 50.8%; in [16] it was 40.5%.

On to `CCN(CC)c1ccc(/C=C2/NC(=O)NC2=O)cc1`, for which the growth in [1] is 74.1%; in assay [17] it was 79.9%; in assay [2] it was 33.2%; in assay [4], 33.7%; in [5], 46.7%; in assay [6], 19.3%. In addition, the growth in assay [7] was -2.99% (active); in assay [8], -31.9% (active); in assay [9], 16.2%; in assay [10] it was 38.9%; in assay [11] it was -34.1% (active); in assay [12] it was 29%. The growth in assay [13] was 6.89% (active); in assay [14] it was 20.2%; in assay [15], 39.5%; in assay [16], 20.5%.
